Laboratory results as given in PubChem BioAssay.
Calls of active or inactive are those of the source. Unless noted, the rule behind the calls is not given here.

Legend:
[1] = test system: XIP peptide (Xip251-270) binding; experiment: XIP fragment 251-270 binding compounds – biochemical, small-molecule microarray, fluorescence 635/667 nm, 0.1 µg/mL protein, primary screen (AID 1182); conditions: fluorescent protein binding, 635 nm, higher = more signal, called active from +8 up or from −8 down
XIP peptide (Xip251-270) = experiment: compounds binding XIP fragment 251-270 – biochemical, small-molecule microarray, fluorescence 635/667 nm, 0.5 µg/mL protein, primary screen (AID 1183); conditions: fluorescence 635 nm, higher = more signal
[2] = blood-stage malaria parasite viability loss – strain 3D7, DAPI fluorescence, 100 nL, primary screen (AID 1184);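 note: parasites grown inside human red blood cells in medium with human serum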; conditions: P. falciparum 3D7 growth, 3 d, higher = more signal
[3] = target: Homeobox protein Hox-A13 (Mus musculus) (UniProt Q62424); experiment: disruptors of Hoxa13 oligonucleotide interaction – biochemical, fluorescence polarization, labeled oligonucleotide, primary screen (AID 1185); conditions: Hoxa13:DNA binding, 15 min, higher = more signal, called active from +8 up or from −8 down
Homeobox protein Hox-A13 (Mus musculus), sequence (Q62424 whole entry, looked up): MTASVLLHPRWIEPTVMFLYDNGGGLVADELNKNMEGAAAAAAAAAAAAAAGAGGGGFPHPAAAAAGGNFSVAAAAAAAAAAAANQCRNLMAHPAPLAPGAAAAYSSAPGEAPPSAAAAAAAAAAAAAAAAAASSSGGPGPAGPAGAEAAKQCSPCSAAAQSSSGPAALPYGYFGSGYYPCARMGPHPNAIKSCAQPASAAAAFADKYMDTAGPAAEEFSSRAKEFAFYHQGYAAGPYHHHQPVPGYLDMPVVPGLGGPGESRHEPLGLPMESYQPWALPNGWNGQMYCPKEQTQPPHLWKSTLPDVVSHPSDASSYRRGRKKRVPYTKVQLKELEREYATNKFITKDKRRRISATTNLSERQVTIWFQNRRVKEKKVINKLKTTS

[4] = blockers of DNA damage checkpoint Chk1 activation – imaging, HeLa, hydroxyurea, phospho-Chk1 antibody, percent positive cells, primary screen (AID 1186); conditions: hydroxyurea-induced phospho-Chk1 immunofluorescence imaging, higher = more signal
[5] = blockers of DNA damage checkpoint Chk1 activation – imaging, HeLa, hydroxyurea, phospho-Chk1 nuclear intensity, primary screen (AID 1187); conditions: hydroxyurea-induced phospho-Chk1 immunofluorescence imaging, higher = more signal

## CC1CC/C=C\[C@H]2OC34C=CCN(CCN5CCOCC5)C(=O)[C@H]3N(CCCO)C(=O)[C@@H]4C2C(=O)O1 (stereo partly specified)
[1]
  composite z-score: 0.537 (inactive)
XIP peptide (Xip251-270)
  composite z-score: -0.868
[2]
  z-score: -0.246
[3]
  z-score: -6.46 (inactive)
[4]
  z-score: 0.58 (inactive)
[5]
  z-score: 0.667 (inactive)

## COc1ccc([Si](C)(C)[C@H]2[C@H](CCO)O[C@@]3(C(=O)N(Cc4cccc(N(C=O)c5ccccc5)c4)c4ccccc43)[C@@H]2C)cc1
[1]
  composite z-score: 0.293 (inactive)
XIP peptide (Xip251-270)
  composite z-score: 0.665
[2]
  z-score: -2.57
[3]
  z-score: -0.557 (inactive)
[4]
  z-score: -1.73 (inactive)
[5]
  z-score: -0.831 (inactive)

## COc1ccc([Si](C)(C)[C@H]2[C@H](CC(=O)N3Cc4ccccc4C[C@H]3CO)O[C@@]3(C(=O)N(C)c4ccccc43)[C@@H]2C)cc1
[1]
  composite z-score: 0.958 (inactive)
XIP peptide (Xip251-270)
  composite z-score: 0.808
[2]
  z-score: -2.63
[3]
  z-score: -5.59 (inactive)
[4]
  z-score: 0.227 (inactive)
[5]
  z-score: 0.169 (inactive)

## COCCOC(=O)N1C(=O)[C@@]2(c3cc(C#CCCO)ccc31)[C@H](c1ccccc1OCCO)N1[C@H](c3ccccc3)[C@H](c3ccccc3)OC(=O)[C@H]1[C@@H]2C(N)=O
[1]
  composite z-score: 0.316 (inactive)
XIP peptide (Xip251-270)
  composite z-score: 0.732
[2]
  z-score: -2.22
[3]
  z-score: -3.69 (inactive)
[4]
  z-score: -0.271 (inactive)
[5]
  z-score: -0.0408 (inactive)

## O=C1C[C@@](C(=O)NC2CC2)(c2ccc([N+](=O)[O-])cc2)[C@@H](c2ccc(CO)cc2)N1C1CCCCC1
[1]
  composite z-score: 1.19 (inactive)
XIP peptide (Xip251-270)
  composite z-score: 0.662
[2]
  z-score: -1.39
[3]
  z-score: -3.19 (inactive)
[4]
  z-score: -0.544 (inactive)
[5]
  z-score: -0.979 (inactive)

## CC(C)NC(=O)[C@@H]1c2ccccc2C(=O)N(Cc2ccccc2C(F)(F)F)[C@H]1c1ccc(CO)cc1
[1]
  composite z-score: 0.483 (inactive)
XIP peptide (Xip251-270)
  composite z-score: 0.78
[2]
  z-score: -0.276
[3]
  z-score: -3.17 (inactive)
[4]
  z-score: 0.41 (inactive)
[5]
  z-score: 0.405 (inactive)

## COCCCNC(=O)[C@@H]1c2ccccc2C(=O)N(Cc2ccc(OC(F)(F)F)cc2)[C@H]1c1ccc(CO)cc1
[1]
  composite z-score: 0.16 (inactive)
XIP peptide (Xip251-270)
  composite z-score: 0.314
[2]
  z-score: 0.0414
[3]
  z-score: -3.51 (inactive)
[4]
  z-score: -0.163 (inactive)
[5]
  z-score: -0.368 (inactive)

## CC(C)(C)OC(=O)CC[C@@]1(C(=O)NCCN2CCOCC2)N=C(c2ccc(OCCCO)cc2)O[C@@H]1c1ccccc1CN=[N+]=[N-]
[1]
  composite z-score: 0.158 (inactive)
XIP peptide (Xip251-270)
  composite z-score: 0.729
[2]
  z-score: -0.41
[3]
  z-score: -4.93 (inactive)
[4]
  z-score: -0.0412 (inactive)
[5]
  z-score: -0.301 (inactive)

## O=C1N(Cc2ccccc2)c2ccccc2C[C@@]12COC(c1ccc(OCCCO)cc1)=N2
[1]
  composite z-score: 1.45 (inactive)
XIP peptide (Xip251-270)
  composite z-score: 0.308
[2]
  z-score: -2.23
[3]
  z-score: -5.21 (inactive)
[4]
  z-score: 0.0438 (inactive)
[5]
  z-score: 0.311 (inactive)

## CCCC#C[Si](O[C@H](CC)c1cn(Cc2ccccc2)nn1)(C(C)C)C(C)C
[1]
  composite z-score: -0.249 (inactive)
XIP peptide (Xip251-270)
  composite z-score: 0.598
[2]
  z-score: 0.0331
[3]
  z-score: -0.88 (inactive)
[4]
  z-score: -0.074 (inactive)
[5]
  z-score: 0.0744 (inactive)

## COC(=O)C1(Cc2ccccc2)C=C2C(=C(C)C(=O)C2C)CN1 (stereo unspecified)
[1]
  composite z-score: -0.217 (inactive)
XIP peptide (Xip251-270)
  composite z-score: 0.943
[2]
  z-score: 0.235
[3]
  z-score: -5.82 (inactive)
[4]
  z-score: 0.0869 (inactive)
[5]
  z-score: 0.244 (inactive)

## CN(C)C(=O)[C@]1(Cc2ccccc2)N=C(c2ccc(OCCCO)cc2)O[C@@H]1c1ccccc1CN=[N+]=[N-]
[1]
  composite z-score: 0.245 (inactive)
XIP peptide (Xip251-270)
  composite z-score: 0.764
[2]
  z-score: -2.6
[3]
  z-score: -4.47 (inactive)
[4]
  z-score: 0.0164 (inactive)
[5]
  z-score: 0.304 (inactive)

## CN1C(=O)C2C(C1=O)C1C=C(c3ccc(CO)cc3)C2C(C2CC2)N1C (stereo unspecified)
[1]
  composite z-score: 0.017 (inactive)
XIP peptide (Xip251-270)
  composite z-score: 0.816
[2]
  z-score: -1.97
[3]
  z-score: -5.37 (inactive)
[4]
  z-score: -0.287 (inactive)
[5]
  z-score: -0.232 (inactive)

## COc1cc(C(O)C2C=CC3C(=O)N(c4ccccc4)C(=O)C3N2Nc2ccccc2)cc(OC)c1OC (stereo unspecified)
[1]
  composite z-score: 1.1 (inactive)
XIP peptide (Xip251-270)
  composite z-score: 0.746
[2]
  z-score: 0.808
[3]
  z-score: -3.96 (inactive)
[4]
  z-score: -0.153 (inactive)
[5]
  z-score: -0.522 (inactive)

## C=C(COC)C(=O)CC[C@@H](OC(C)=O)c1ccccc1OCCO
[1]
  composite z-score: 0.0063 (inactive)
XIP peptide (Xip251-270)
  composite z-score: 0.522
[2]
  z-score: -2.06
[3]
  z-score: -5.01 (inactive)
[4]
  z-score: 0.374 (inactive)
[5]
  z-score: 0.77 (inactive)

## CC(C)=C1C(=O)C(c2ccccc2)=C2CN3C(=O)N(CCc4ccccc4)C(=O)[C@]3(C)[C@H]21
[1]
  composite z-score: 0.254 (inactive)
XIP peptide (Xip251-270)
  composite z-score: 0.295
[2]
  z-score: 0.127
[3]
  z-score: -3.12 (inactive)
[4]
  z-score: -0.0061 (inactive)
[5]
  z-score: 0.467 (inactive)

## CC(C)C(O)C1C=CC2C(=O)NC(=O)C2N1Nc1ccccn1 (stereo unspecified)
[1]
  composite z-score: 0.163 (inactive)
XIP peptide (Xip251-270)
  composite z-score: 0.943
[2]
  z-score: 0.17
[3]
  z-score: -3.11 (inactive)
[4]
  z-score: -0.446 (inactive)
[5]
  z-score: -0.67 (inactive)

## C=C(CCCC)/C(=C/C[C@H](OC(=O)c1ccncc1)c1cccc(OCCO)c1)c1cnc2ccccc2c1
[1]
  composite z-score: 0.867 (inactive)
XIP peptide (Xip251-270)
  composite z-score: 0.654
[2]
  z-score: -2.97
[3]
  z-score: -3.75 (inactive)
[4]
  z-score: 0.218 (inactive)
[5]
  z-score: 0.367 (inactive)

## C=CC[C@@]1(C(=O)N(C)C)N=C(c2ccc(OCCCO)cc2)O[C@@H]1c1ccccc1CN=[N+]=[N-]
[1]
  composite z-score: 0.161 (inactive)
XIP peptide (Xip251-270)
  composite z-score: 0.774
[2]
  z-score: -2.33
[3]
  z-score: -4.32 (inactive)
[4]
  z-score: -0.274 (inactive)
[5]
  z-score: -0.052 (inactive)

## C=CC[C@]1(C(=O)NCC(O)CO)COC(c2ccc(OCCCO)cc2)=N1 (stereo partly specified)
[1]
  composite z-score: -0.933 (inactive)
XIP peptide (Xip251-270)
  composite z-score: -1.45
[2]
  z-score: 0.343
[3]
  z-score: -4.55 (inactive)
[4]
  z-score: 0.0293 (inactive)
[5]
  z-score: -0.553 (inactive)

## COCCOC(=O)N1C(=O)[C@@]2(c3cc(C#CC4(O)CCCCCC4)ccc31)[C@H](c1ccc(O)cc1)N1[C@H](c3ccccc3)[C@H](c3ccccc3)OC(=O)[C@H]1[C@@H]2C(=O)N1CCCCCCC1
[1]
  composite z-score: 0.265 (inactive)
XIP peptide (Xip251-270)
  composite z-score: 0.747
[2]
  z-score: -1.74
[3]
  z-score: 0.0885 (inactive)
[4]
  z-score: -0.0596 (inactive)
[5]
  z-score: 0.244 (inactive)

## COC(=O)[C@]1(CCC(=O)OC(C)(C)C)N=C(c2ccc(OCCCO)cc2)O[C@@H]1c1ccccc1N=[N+]=[N-]
[1]
  composite z-score: -0.194 (inactive)
XIP peptide (Xip251-270)
  composite z-score: 0.633
[2]
  z-score: -1.98
[3]
  z-score: -2.21 (inactive)
[4]
  z-score: 0.0989 (inactive)
[5]
  z-score: 0.562 (inactive)

## C[N+](C)(C)CCCC[C@@H]1NC(=O)[C@H]2C[C@@H](C(=O)NCCCCCNC(=O)CS)[C@@H](c3cccc(OCCO)c3)N2C1=O
[1]
  composite z-score: 0.649 (inactive)
XIP peptide (Xip251-270)
  composite z-score: -0.203
[2]
  z-score: -0.222
[3]
  z-score: -2.8 (inactive)
[4]
  z-score: 0.0911 (inactive)
[5]
  z-score: 0.164 (inactive)

## Cc1ccc(S[C@]2(C(=O)NC3CC3)CC(=O)N(C(C)C)[C@@H]2c2ccc(CO)cc2I)cc1
[1]
  composite z-score: 0.717 (inactive)
XIP peptide (Xip251-270)
  composite z-score: 0.682
[2]
  z-score: -1.63
[3]
  z-score: -4.06 (inactive)
[4]
  z-score: -0.248 (inactive)
[5]
  z-score: -0.439 (inactive)

## CCOC(=O)C[C@H]1[C@H](OC(=O)c2ccccc2-c2ccccc2)[C@@H](NC(=O)c2ccc3ccccc3c2)c2cc(OCCCO)ccc2N1C(=O)Cc1ccc(OC)cc1
[1]
  composite z-score: 0.882 (inactive)
XIP peptide (Xip251-270)
  composite z-score: -0.47
[2]
  z-score: 0.0063
[3]
  z-score: -2.79 (inactive)
[4]
  z-score: -0.242 (inactive)
[5]
  z-score: -0.189 (inactive)

## CC(C)NC(=O)[C@@]1(C)c2ccccc2C(=O)N(Cc2ccccc2)[C@H]1c1ccc(CO)cc1
[1]
  composite z-score: 0.0062 (inactive)
XIP peptide (Xip251-270)
  composite z-score: 0.875
[2]
  z-score: -0.321
[3]
  z-score: -2.37 (inactive)
[4]
  z-score: -0.471 (inactive)
[5]
  z-score: -0.429 (inactive)
